Assay results reported in the supplement of paper PMC7411640.
Structures can show the parent of a compound that is named as a salt.

Test system: MDA-MB-468
Test: phospho-S6 immunofluorescence (DAPI-normalised), per-plate z-score; higher = higher phospho-S6 signal (less pathway suppression)
Details: 24 h
Experimental: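 GPCR-targeted compound library (MedChemExpress HY-L006) tested on MDA-MB-468 PTEN-null TNBC cells in 384-well plates at 0.1, 1 or 10 uM, combined with vehicle, GDC0941 450 nM or lapatinib 1 uM, for 24 h. Phospho-S6 (S240/244) immunofluorescence normalised to DAPI and expressed as a per-plate z-score; values are the mean of biological triplicates.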

Row | Compound | phospho-S6 immunofluorescence (z-score) (co-treatment: GDC0941 450 nM) | phospho-S6 immunofluorescence (z-score) (co-treatment: lapatinib 1 uM) | phospho-S6 immunofluorescence (z-score) (co-treatment: vehicle)
1 | CC(C)(Cc1ccc2ccccc2c1)NC[C@@H](O)COc1cccc(Cl)c1C#N (compound 10 µM) | -3.37 | -8.76 | -10.1
2 | CC1(C)O[C@@H]2[C@@H](CO[C@@]3(COS(N)(=O)=O)OC(C)(C)O[C@@H]23)O1 [Topiramate] (compound 10 µM) | -0.24 | 0.19 | -0.31
3 | COc1cc2c(NC3CCN(C(C)C)CC3)nc(N3CCC(F)(F)CC3)nc2cc1OCCCN1CCCC1 (compound 10 µM) | 1.81 | 3.34 | 1.97
4 | CCCCC(=O)N(Cc1ccc(-c2ccccc2-c2nnn[nH]2)cc1)[C@H](C(=O)O)C(C)C [Valsartan] (compound 10 µM) | 0.04 | 0.5 | 0.13
5 | COc1ccc(CC(C)NCC(O)c2ccc(O)c(NC=O)c2)cc1 (centres undefined) [Formoterol (Fumarate)] (compound 10 µM) | 1.08 | 0.77 | 0.16
6 | CCC(=O)NCC[C@@H]1CCc2ccc3c(c21)CCO3 [Ramelteon] (compound 10 µM) | -0.04 | -0.4 | 0.21
7 | C[C@H]1C[C@@H]2[C@H]([C@@H](O)C[C@@]3(C)[C@H]2CC[C@]3(O)C(=O)CO)[C@@]2(C)C=CC(=O)C=C12 [Methylprednisolone] (compound 10 µM) | 0.3 | 3.09 | 0.51
8 | CNCC(O)c1ccc(O)c(O)c1 (racemic) [DL-Epinephrine] (compound 10 µM) | 1.29 | 5.47 | 4.64
9 | O=C1NCC2(CCN(CCc3ccccc3)CC2)O1 [Fenspiride (Hydrochloride)] (compound 10 µM) | 0.59 | 0.67 | 1.01
10 | CC(C)(C)C(=O)C(=Nc1ccc(Cl)cc1)NNc1ccc(Cl)cc1 (compound 10 µM) | -3.52 | -6.25 | -3.76
11 | Cc1nccn1CCC(C(N)=O)(c1ccccc1)c1ccccc1 [Imidafenacin] (compound 10 µM) | -0.05 | 0.38 | 0.28
12 | CN1CCc2cc(Cl)c(O)cc2[C@@H](c2ccccc2)C1 (compound 10 µM) | -0.98 | -1.63 | 0.1
13 | Cc1cncc(CN2CCC(=C3c4ccc(Cl)cc4CCc4cccnc43)CC2)c1 [Rupatadine (Fumarate)] (compound 10 µM) | -1.47 | -2.09 | -1.45
14 | O=C(c1ccc(OCCCc2c[nH]cn2)cc1)C1CC1 [Ciproxifan (maleate)] (compound 10 µM) | -0.58 | -0.62 | 0.21
15 | O=C(Nc1cccc2c(=O)cc(-c3nnn[nH]3)oc12)c1ccc(OCCCCc2ccccc2)cc1 [Pranlukast] (compound 10 µM) | 0.87 | 0.55 | -0.36
16 | CC[C@H](C)[C@@H]1NC(=O)[C@H](Cc2ccc(OC)cc2)NC(=O)CCCSC[C@@H](C(=O)N2CCC[C@H]2C(=O)N[C@@H](CC(C)C)C(=O)NCC(N)=O)NC(=O)[C@H](CC(N)=O)NC(=O)[C@H](CCC(N)=O)NC1=O [Carbetocin] (compound 10 µM) | 0.31 | -0.07 | 0.3
17 | CNC(=O)[C@H]1O[C@@H](n2cnc3c(NCc4cccc(I)c4)nc(Cl)nc32)[C@H](O)[C@@H]1O (compound 10 µM) | -1.27 | -1.18 | -2.34
18 | CNC[C@H](O)c1ccc(O)c(O)c1 [L-Epinephrine (Bitartrate)] (compound 10 µM) | 0.93 | 2.5 | -0.23
19 | CCCCC[C@H](O)/C=C/[C@@H]1[C@@H](C/C=C\CCCC(=O)O)[C@@H](O)C[C@H]1O [Dinoprost (tromethamine salt)] (compound 10 µM) | -0.07 | -0.14 | 0.98
20 | CCCc1nc(C(C)(C)O)c(C(=O)O)n1Cc1ccc(-c2ccccc2-c2nnn[nH]2)cc1 [Olmesartan] (compound 10 µM) | 0.13 | 0.28 | -0.82
21 | Cc1nccn1CC1CCc2c(c3ccccc3n2C)C1=O (centres undefined) [Ondansetron (hydrochloride dihydrate)] (compound 10 µM) | 0.11 | -0.58 | 0.16
22 | CCn1c(=O)c2c(nc(/C=C/c3ccc(OC)c(OC)c3)n2C)n(CC)c1=O [Istradefylline] (compound 10 µM) | 0.2 | 0.09 | -0.74

Row | Compound | phospho-S6 immunofluorescence (z-score) (co-treatment: GDC0941 450 nM) | phospho-S6 immunofluorescence (z-score) (co-treatment: lapatinib 1 uM) | phospho-S6 immunofluorescence (z-score) (co-treatment: vehicle)
23 | CCC/N=C1\S/C(=C\c2ccc(OC[C@H](O)CO)c(Cl)c2)C(=O)N1c1ccccc1C [Ponesimod] (compound 10 µM) | -0.8 | 0.52 | 1.07
24 | CC(=O)Oc1cc(C(C)C)c(OCCN(C)C)cc1C [Moxisylyte (hydrochloride)] (compound 10 µM) | 0.49 | -0.11 | -1.23
25 | COCc1nnc(N2CC(Oc3ccc(F)cc3Cl)C2)n1-c1ccc(OC)nc1 (compound 10 µM) | -0.38 | -0.91 | -0.61
26 | CN(C)CCN(Cc1ccccc1)c1ccccn1 [Tripelennamine (hydrochloride)] (compound 10 µM) | -0.07 | -0.31 | -0.41
27 | Nc1nc(CC(=O)Nc2ccc(CCNC[C@H](O)c3ccccc3)cc2)cs1 [Mirabegron] (compound 10 µM) | 0.91 | 1.75 | 0.56
28 | CN1CCN(C2=Nc3ccccc3Oc3ccc(Cl)cc32)CC1 [Loxapine (succinate)] (compound 10 µM) | 0.7 | 1.22 | -1.15
29 | COC(=O)CCc1ccc(OCC(O)CNC(C)C)cc1 (centres undefined) [Esmolol (hydrochloride)] (compound 10 µM) | 1.52 | 0.09 | -0.19
30 | C[C@@H](O[C@H]1OCCN(Cc2n[nH]c(=O)[nH]2)[C@H]1c1ccc(F)cc1)c1cc(C(F)(F)F)cc(C(F)(F)F)c1 [Aprepitant] (compound 10 µM) | -1.22 | -1.02 | 0.64
31 | C[C@@H]1C[C@H]2[C@@H]3CCC4=CC(=O)C=C[C@]4(C)[C@@]3(F)[C@@H](O)C[C@]2(C)[C@@]1(O)C(=O)CO [Dexamethasone] (compound 10 µM) | 0.1 | 0.34 | 1.02
32 | Cn1cc(C(=O)[C@@H]2CCc3[nH]cnc3C2)c2ccccc21 [Ramosetron (Hydrochloride)] (compound 10 µM) | -1.27 | 0 | -0.92
33 | CN1Cc2c(N)cccc2C(c2ccccc2)C1 (centres undefined) [Nomifensine (maleate)] (compound 10 µM) | -0.09 | -0.69 | -0.17
34 | N#Cc1cc(NC(=O)C(=O)O)c(Cl)c(NC(=O)C(=O)O)c1 [Lodoxamide] (compound 10 µM) | 0.92 | 0.6 | 0.66
35 | CC1OC2(CS1)CN1CCC2CC1 (centres undefined) [Cevimeline (hydrochloride hemihydrate)] (compound 10 µM) | 0.65 | -0.04 | 0.89
36 | COc1cc2nc(N3CCN(C(=O)c4ccco4)CC3)nc(N)c2cc1OC [Prazosin (hydrochloride)] (compound 10 µM) | 2.1 | 0.54 | 0.24
37 | CC1(C)C(=O)N(CCN2CCC(C(=O)c3ccc(F)cc3)CC2)c2ccccc21 (compound 10 µM) | -0.29 | -0.77 | 0.28
38 | Cc1ccc(/C(=C\CN2CCCC2)c2cccc(/C=C/C(=O)O)n2)cc1 [Acrivastine] (compound 10 µM) | 0.27 | 0.6 | 0.62
39 | CN(C)CCCN1c2ccccc2Sc2ccc(C(F)(F)F)cc21 [Triflupromazine (hydrochloride)] (compound 10 µM) | -0.42 | -2.74 | 2.53
40 | OCC1OC(n2cnc3c(NC4CCCCC4)ncnc32)C(O)C1O (centres undefined) [N6-Cyclohexyladenosine] (compound 10 µM) | -0.37 | 1.37 | 0.6
41 | N[C@@H](Cc1ccc(O)c(O)c1)C(=O)O (compound 10 µM) | -0.94 | -0.12 | -0.55
42 | CC(C)[C@H](NC(=O)[C@H](CCCN=C(N)N)NC(=O)[C@@H](N)CC(=O)O)C(=O)N[C@@H](Cc1ccc(O)cc1)C(=O)N[C@H](C(=O)N[C@@H](Cc1cnc[nH]1)C(=O)N1CCC[C@H]1C(=O)N[C@@H](Cc1ccccc1)C(=O)O)C(C)C [Angiotensin II 5-valine] (compound 10 µM) | 1.16 | 0.49 | 0.07
43 | c1ccc(CC2=NCCN2)cc1 [Tolazoline (hydrochloride)] (compound 10 µM) | 1.08 | 0.41 | 0.92
